Bioassay records deposited in PubChem BioAssay by National Center for Advancing Translational Sciences (NCATS).
IL-1B inflam inh: qHTS for Inhibitors of Inflammasome Signaling: IL-1-beta AlphaLISA Primary Screen | AID 743279, 2014 | 360,000 compounds, 4.7% hits | THP-1 LPS/ATP IL-1B secretion, AlphaLISA, 16 h; stronger effect = lower value | activity change, % at 57.5 µM; in the data active = activity change below about -50%; inconclusive = mostly about -30% to -49%; also: % is scaled to controls: 0 for no effect and ±100 for the full control effect
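THP-1 cells pretreated 1 hr with compounds (up to 57.5 uM final), then stimulated with LPS (250 ng/mL final) plus ATP (1.25 mM final); secreted IL-1B measured by AlphaLISA after 16 hr, decreased signal indicating inhibition.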
TDP1 block: qHTS Assay for Inhibitors of Tyrosyl-DNA Phosphodiesterase (TDP1). Tyrosyl-DNA phosphodiesterase 1 (Homo sapiens), Q9NUW8. recombinant TDP1, AlphaScreen DNA substrate cleavage. Potency, µM (series often up to 130 µM), without a hit: at the highest dose activity change, negative = inhibition, hits mostly inhibitors. 350,000 compounds, 0.28% hits. AID 485290, 2010; also: potency is read from the fitted curve at half-maximal effect; % is scaled to controls: 0 for no effect and ±100 for the full control effect; nearly all actives have a fitted effect of over 40% in size
Target sequence (Q9NUW8 whole entry, looked up): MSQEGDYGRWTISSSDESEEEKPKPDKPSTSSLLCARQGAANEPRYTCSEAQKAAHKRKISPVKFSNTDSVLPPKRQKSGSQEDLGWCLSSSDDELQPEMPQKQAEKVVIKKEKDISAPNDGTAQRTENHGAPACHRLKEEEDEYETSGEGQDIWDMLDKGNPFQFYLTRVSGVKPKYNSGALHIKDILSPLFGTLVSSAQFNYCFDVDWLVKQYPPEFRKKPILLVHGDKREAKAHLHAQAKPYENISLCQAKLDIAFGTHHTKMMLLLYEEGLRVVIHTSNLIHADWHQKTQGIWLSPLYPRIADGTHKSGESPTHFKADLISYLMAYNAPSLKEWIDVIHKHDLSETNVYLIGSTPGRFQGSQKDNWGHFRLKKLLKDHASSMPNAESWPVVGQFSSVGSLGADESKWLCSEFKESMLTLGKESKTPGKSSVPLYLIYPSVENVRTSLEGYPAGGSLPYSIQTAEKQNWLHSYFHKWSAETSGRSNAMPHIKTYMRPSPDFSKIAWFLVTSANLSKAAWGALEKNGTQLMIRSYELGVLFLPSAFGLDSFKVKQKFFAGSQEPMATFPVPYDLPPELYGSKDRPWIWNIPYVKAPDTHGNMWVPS
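Compounds were preincubated with Tdp1 (1 nM final) for 15 min at room temperature before substrate (15 nM final) started a 5 min reaction; beads (10 ug/ml final) were then added for 10 min before AlphaScreen detection.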
HepG2 viability: qHTS for Inhibitors of TGF-b: Cytotox Counterscreen. HepG2 CAGA-GFP viability, ATP luminescence, 18 h. Potency, µM (titrated, usually from 46.1 µM), without a hit: at the highest dose activity change, negative = cytotoxicity, most hits filed as cytotoxic. 410,000 compounds, 0.76% hits. AID 588856, 2011; also: potency is read from the fitted curve at half-maximal effect
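CellTiter-Glo luminescence gave cytotoxicity after 18 hours at 37 degrees C. The cells were HepG2 CAGA-GFP in 1% FBS DMEM, stimulated with 500 pg/mL TGF-beta after compound addition. %Activity was normalised to no-cell wells (complete cell-killing) and DMSO (no toxicity), and curves were fitted and classified.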
TDP1 cell noCPT: qHTS for Inhibitors of human tyrosyl-DNA phosphodiesterase 1 (TDP1): qHTS in cells in absence of CPT. DT40 Tdp1-/- hTDP1 cells, no CPT, ATP luminescence, 48 h. Potency, µM (doses to about 46.2 µM), without a hit: at the highest dose activity change, negative = growth inhibition, usual class: inhibitors. 420,000 compounds, 15% hits. AID 686978, 2013; also: potency is read from the fitted curve at half-maximal effect; % is scaled to controls: 0 for no effect and ±100 for the full control effect; nearly all actives have a fitted effect of over 55% in size
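Seeded 400 DT40-hTDP1 cells/well (vehicle DMSO, no 20 nM CPT); pinned compounds; ≥48 hr at 37 °C; CellTiter-Glo luminescence as viability measure.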
DT40 TDP1 CPT: qHTS for Inhibitors of human tyrosyl-DNA phosphodiesterase 1 (TDP1): qHTS in cells in presence of CPT; chicken DT40 Tdp1-/-;hTDP1 cells + 20 nM CPT, ATP luminescence, 48 h; Potency, µM (highest dose often 46.2 µM), inactives show at the highest dose activity change, negative = growth inhibition, hits mostly inhibitors; 420,000 compounds, 12% hits; also: potency is read from the fitted curve at half-maximal effect; % is scaled to controls: 0 for no effect and ±100 for the full control effect; nearly all actives have a fitted effect of over 55% in size
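Cell growth measured by CellTiter-Glo luminescence after a minimum 48 h, 37 C compound exposure with 20 nM CPT in Tdp1-knockout DT40 cells stably expressing hTDP1, seeded 400/well; qHTS titration format.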
TGFb inhibitor: qHTS for Inhibitors of TGF-b. HepG2 CAGA-GFP TGF-b/SMAD3 reporter, GFP fluorescence, 18 h; TGF-beta stimulated, 500 pg/mL final. 410,000 compounds, 1.2% hits. Potency, µM (titrated, usually from 46.1 µM), for inactives: at the top dose activity, negative = inhibition, hits mostly inhibitors; also: potency is read from the fitted curve at half-maximal effect; % is scaled to controls: 0 for no effect and ±100 for the full control effect; nearly all actives have a fitted effect of over 65% in size
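Smad-responsive CAGA-GFP expression was quantified in HEPG2 cells exposed to compounds and 500 pg/mL final TGF-beta for 18 h at 37 degrees C; unstimulated wells defined full inhibition.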
* = called active by the depositor; u = inconclusive; x = no result given; [ ] = remark or other dose. Most compounds without a hit are left out; they make up all but 18% or so of the library. Unless noted, calls follow the shape of the dose curve; as a rule, active = well fitted curve in the direction sought with a large enough effect; inconclusive = small, poorly fitted or top-dose-only effect, or another doubt; inactive = no such curve, though single readings can be large; an effect the other way counts as inactive or inconclusive.

SMILES	IL-1B inflam inh	TDP1 block	HepG2 viability	TDP1 cell noCPT	DT40 TDP1 CPT	TGFb inhibitor
CC(OC(=O)CC1CCCCC1)C(=O)Nc1cccc(C#N)c1 (configuration not stated)	-4.1	-3.9%	-35.3%	u	u	-12.6%
COc1ccc(C(=O)Nc2nc3ccccc3n2CCOc2ccc(Cl)cc2)cc1	x	x	-3.4%	13µM*	u	-24.3%
COc1ccccc1C/C(N)=N/OC(=O)/C=C/c1ccccc1	-56.5*	0.6%	-8.2%	-3.8%	u	17.3%
N#Cc1ccc(-c2ccccc2)nc1SCCN1CCOCC1	-75.3*	4.2%	-28.4%	u	-29.6%	-18.6%
COc1ccccc1Oc1nnnn1-c1ccc(C(N)=O)cc1	-17.4	2.8%	-1.9%	-3.6%	-11.2%	-3.2%
CC(Sc1nnc(NC2CCCCC2)s1)C(=O)Nc1ccc2c(c1)C(=O)c1ccccc1C2=O (configuration not stated)	-3.2	8.2%	1.0%	20.6µM*	u	u
NS(=O)(=O)c1ccc(-c2ccc(/C=N/NC(=O)c3ccc([N+](=O)[O-])cc3)o2)cc1	-3.6	-2.6%	-18.6%	7.7%	-13.5%	6.9%
Cc1ccc(S(=O)(=O)c2nc(S(=O)(=O)c3ccccc3)sc2N2CCN(CCO)CC2)cc1	-67.9*	2.8%	-2.0%	u	u	3.2%
CCOc1ccccc1Nc1ccnc2cc(Cl)ccc12	-88.5*	2.6%	-15.2%	23.1µM*	u	u
CC(C)c1ccc(Nc2c([N+](=O)[O-])c(=O)n(C)c3ccccc23)cc1	-65.9*	4.1%	-17.7%	u	0.8%	16.7%
CCCCC/C=C/C1=CC(=O)C[C@H](c2ccc(OC)c(OC)c2)C1	-21.6	0.5%	-18.1%	10.3µM*	20.6µM*	u
Cc1occc1C(=O)N/N=C/c1ccc2c(c1)OCO2	-10.2	-0.6%	11.2µM*	u	u	0.0%
CC(C)(C)c1ccc(OCC(=O)NNC(=S)NC(=O)c2ccco2)c(Br)c1	24.0	8.2%	3.5%	10.3µM*	20.6µM*	-19.1%
Cc1cccc(C)c1NC(=O)C(=O)NCC1CCCN1S(=O)(=O)c1cccs1 (configuration not stated)	27.0	x	-2.4%	11.6µM*	u	-2.5%
CCOc1ccc(C(=O)NN2C(=O)C3C4C=CC(O4)C3C2=O)cc1 (configuration not stated)	13.1	7.9%	3.1%	5.6%	-9.1%	0.0%
Cc1ccc(NC(=O)CC(C)CC(=O)NCc2ccccc2)cc1Cl (configuration not stated)	36.2	3.3%	-26.4%	u	13µM*	-18.9%
COc1ccc(C(=O)Nc2cc(C)nn2-c2ccc(F)cc2)cc1	-0.7	3.6%	-8.1%	-28.4%	-6.8%	-6.7%
COC(=O)\C(C(C)=O)=C(/C=C/C=C/C=C/N(C)C)N(C)C	10.3	3.16µM*	-9.7%	20.6µM*	u	0.0%
Cn1cc(-c2nc3cnc(N4CCNCC4)nc3n(-c3ccccc3)c2=O)c2ccccc21	x	x	x	5.2%	1.0%	x
Cc1ccc(-n2ncc(C(=O)NCc3ccco3)c2C2CCN(C(=O)OC(C)(C)C)CC2)cc1C	x	5.3%	-48.4%	u	16.4µM*	-47.4%
CCCCNS(=O)(=O)c1ccc(NC(=O)C2c3ccccc3Oc3ccccc32)cc1	26.3	0.6%	10µM*	u	-15.5%	u
Cc1ccc(F)c(S(=O)(=O)NC(=O)C2(C)CCN2C(=O)c2sccc2C)c1 (configuration not stated)	6.6	x	2.8%	-1.6%	8.2%	13.0%
COC(=O)c1cccc(C23CC4(C2)[C@H](CN(CC2CCCCC2)[C@@H]4c2ccccc2)C3c2ccc(C(F)(F)F)cc2)c1 (some centres not stated)	x	12.3%	x	x	x	x
COc1ccc(S(=O)(=O)NCc2nc(N3CCCC3)c3cccc(C)c3n2)cc1OC	x	x	x	-11.8%	4.1%[9.04 µM]	x
CC(=O)N1CCCc2cc(S(=O)(=O)N3CCN(c4ccccn4)CC3)ccc21	-1.3	-7.6%	9.9%	u	u	-6.7%
Cc1ccccc1C(C)NS(=O)(=O)c1ccc2c(c1)OCCO2 (configuration not stated)	28.0	0.2%	9.6%	u	u	9.6%
CCOc1ccc(CCNC(=O)c2nn(-c3ccc(OC)c(Cl)c3)c(=O)c3c2c2ccccc2n3C)cc1OCC	x	0.0%	-13.8%	u	-22.0%	-19.4%
COC(=O)C(C)Sc1nc2ccsc2c(=O)n1Cc1ccccc1 (configuration not stated)	19.5	-4.9%	4.5%	-8.2%	4.1%	-9.3%
CN(C)S(=O)(=O)c1ccc(-c2cn3ccccc3n2)cc1	7.7	7.9%	-32.5%	u	-29.5%	3.5%
CC12CCC(=O)N1C(C(=O)Nc1nc(-c3ccccc3Cl)cs1)CS2 (configuration not stated)	-13.2	x	-12.6%	u	u	u
